Test results taken from PubChem BioAssay (EPA / NIEHS).
“And” between values parts separate entries of the source, which are not always exact repeats. Equal values may be shown once. The source made the active and inactive calls. The calls were made as follows: active = hit-call score of the fitted dose curve at least 0.9, where 1 is the maximum; inactive = score below 0.9.

Each compound was assayed on Macrophage colony-stimulating factor (MCSF), CSF1 (gene 1435) (assay: BSK_LPS_MCSF: BioMAP Diversity Plus: LPS Assay for Macrophage colony-stimulating factor (MCSF) Biomarker Activity (AID 2283083)). Settings: primary human HUVEC with PBMC; actives raise or lower the signal.
Procedure: BSK_LPS is a cell-based, multiplexed-readout assay that uses umbilical vein endothelium and peripheral blood mononuclear cells, a human vascular primary cell co-culture, with measurements taken at 24 hours after chemical dosing in a 96-well plate.BSK_LPS_MCSF is an assay component measured in the BSK_LPS assay. It measures M-CSF antibody related to regulation of gene expression using ELISA technology.Data from the assay component BSK_LPS_MCSF was analyzed into 1 assay endpoint. This assay endpoint, BSK_LPS_MCSF, was analyzed with bidirectional fitting relative to DMSO as the negative control and baseline of activity. Using a type of binding reporter, gain or loss-of-signal activity can be used to understand changes in the signaling as they relate to the gene CSF1. Furthermore, this assay endpoint can be referred to as a primary readout, because this assay has produced multiple assay endpoints where this one serves a signaling function. To generalize the intended target to other relatable targets, this assay endpoint is annotated to the cytokine intended target family, where the subfamily is colony stimulating factor.
The levels of cell surface (or secreted, indicated by the prefix "s") biomarker endpoints were measured by ELISA. Overt cytotoxicity to cells in confluent adherent cultures (all systems other than the BT system) was assessed by measuring total protein levels using sulforhodamine B (SRB) staining in parallel cultures at the time of biomarker measurements, indicated as SRB endpoints. For proliferation assays for adherent cell types, individual cell types are cultured at sub-confluence and relative cell numbers quantified by SRB staining at time points optimized for each system (48 h: 3C and CASM3C systems; 72 h: BT and HDF3CGF systems; 96 h: SAg system). SRB was performed by staining cells with 0.1% SRB after fixation with 10% TCA and reading wells at 560 nm.Viability and proliferation of PBMC (T cells) was quantified by Alamar Blue reduction for the SAg and BT systems. For PBMC viability (referred to as PBMC Cytotoxicity within the assay endpoint names), cells were plated (75,000/well in a 96-well plate) and then chemical samples added for 1 h before addition of activators, SEB and TSST-1 (20 ng/mL final concentration each). Cells were incubated for 90 h. Then, Alamar Blue (20 uL/well) (Invitrogen, Cat DAL1100) was added for 6 h, and the plates were read with a fluorescence microplate reader at 546/580 nm (excitation/emission). For PBMC proliferation, cells were plated and activated as above but incubated for only 16 h prior to addition of Alamar Blue. Plates were read after 6 h.

Row | SMILES | outcome | AC50
1 | CN1COCN(Cc2cnc(Cl)s2)C1=N[N+](=O)[O-] | inactive | 
2 | COc1ccc(C(=CC(=O)N2CCOCC2)c2ccc(Cl)cc2)cc1OC |  | 12.8 µM (active)
3 | O=C(O)c1cc(Oc2ccc(C(F)(F)F)cc2Cl)ccc1[N+](=O)[O-] | inactive | 
4 | CCC(=NOC/C=C/Cl)C1=C(O)CC(C2CCOCC2)CC1=O (stereo not given) | inactive | 
5 | CC1(C(=O)Nc2ccc(O)c(Cl)c2Cl)CCCCC1 | inactive | 
6 | CN(C)[C@@H]1C(=O)C(C(N)=O)=C(O)[C@@]2(O)C(=O)C3=C(O)c4c(O)cccc4[C@@](C)(O)[C@H]3[C@H](O)[C@@H]12 | inactive | 
7 | CCOP(=S)(OCC)SCCSCC | inactive | 
8 | COP(=O)(OC)C(O)C(Cl)(Cl)Cl (stereo not given) | inactive | 
9 | CCCOc1nn(C(=O)NS(=O)(=O)c2ccccc2C(=O)OC)c(=O)n1C | inactive | 
10 | O=[N+]([O-])c1cc(C(F)(F)F)c(Cl)c([N+](=O)[O-])c1Nc1ncc(C(F)(F)F)cc1Cl |  | 1.49 µM (active) and 2.86 µM (active)
11 | CCOP(=S)(OCC)Oc1cc(C)nc(C(C)C)n1 | inactive | 
12 | C#CC(C)(C)NC(=O)c1cc(Cl)cc(Cl)c1 | inactive | 
13 | CC(C)=CC1C(C(=O)OCN2C(=O)C3=C(CCCC3)C2=O)C1(C)C (stereo not given) |  | 34.3 µM (active)
14 | CCOC(=O)COc1cc(-c2nn(C)c(OC(F)F)c2Cl)c(F)cc1Cl | inactive | 
15 | COP(=O)(OC)SCn1c(=O)oc2cc(Cl)cnc21 |  | 18.3 µM (active)
16 | CCCCN(CC)c1c([N+](=O)[O-])cc(C(F)(F)F)cc1[N+](=O)[O-] |  | 18.2 µM (active)
17 | CCOP(=S)(Oc1cnc(C(C)(C)C)nc1)OC(C)C (stereo not given) |  | 32.6 µM (active)
18 | CCC(CC)Nc1c([N+](=O)[O-])cc(C)c(C)c1[N+](=O)[O-] |  | 18.9 µM (active)
19 | CN(C)NC(=O)CCC(=O)O | inactive | 
20 | CCNc1nc(Cl)nc(NC(C)(C)C#N)n1 | inactive | 

Row | SMILES | outcome | AC50
21 | CNC(=O)ON=C(C)SC | inactive | 
22 | CCCCSP(=O)(SCCCC)SCCCC | inactive | 
23 | S=C1NCCN1 | inactive | 
24 | COP(=O)(NC(C)=O)SC (stereo not given) | inactive | 
25 | O=c1ccc(=O)[nH][nH]1 | inactive | 
26 | C#CCC1=C(C)C(OC(=O)C2C(C=C(C)C)C2(C)C)CC1=O (stereo not given) |  | 23.4 µM (active)
27 | CCCSP(=O)(OCC)SCCC | inactive | 
28 | CCc1cccc(C)c1N(C(=O)CCl)C(C)COC (stereo not given) | inactive | 
29 | C=C(C)[C@H]1Cc2c(ccc3c2O[C@@H]2COc4cc(OC)c(OC)cc4[C@@H]2C3=O)O1 |  | 13.4 µM (active)
30 | CNc1cnn(-c2cccc(C(F)(F)F)c2)c(=O)c1Cl | inactive | 
31 | COc1cc(OC)nc(Sc2cccc(Cl)c2C(=O)O)n1 | inactive | 
32 | CON=C(C(=O)OC)c1ccccc1CON=C(C)c1cccc(C(F)(F)F)c1 |  | 5.49 µM (active)
33 | CCOP(=O)(NC(C)C)Oc1ccc(SC)c(C)c1 (stereo not given) | inactive | 
34 | CCc1cccc(CC)c1N(COC)C(=O)CCl |  | 13.6 µM (active)
35 | Cc1ccn2nc(S(=O)(=O)Nc3c(F)cccc3F)nc2n1 | inactive | 
36 | CC[C@H](C)[C@H]1O[C@]2(C=C[C@@H]1C)C[C@@H]1C[C@@H](C/C=C(\C)[C@@H](O[C@H]3C[C@H](OC)[C@@H](O[C@H]4C[C@H](OC)[C@@H](NC)[C@H](C)O4)[C@H](C)O3)[C@@H](C)/C=C/C=C3\CO[C@@H]4[C@H](O)C(C)=C[C@@H](C(=O)O1)[C@]34O)O2 |  | 4.33 µM (active)
37 | FC(F)C(F)(F)OCC(Cn1cncn1)c1ccc(Cl)cc1Cl (stereo not given) |  | 30.7 µM (active)
38 | C[N+]1(C)CCCCC1 | inactive | 
39 | CCOC(=O)CC(SP(=O)(OC)OC)C(=O)OCC (stereo not given) | inactive | 
40 | COc1cccc(C(=O)NN(C(=O)c2cc(C)cc(C)c2)C(C)(C)C)c1C | inactive | 
